PINK1 modulator = PINK1 expression modulation; PINK1 immunofluorescence, high-content cytometry, 24 h; Potency, µM (top dose mostly 76.6 µM), usual class: activators; hit rate 0.2% among 410,000; active = well fitted activation curve with a large enough effect; inconclusive = small, poorly fitted or top-dose-only effect; cell line not stated here; also: nearly all actives have a fitted effect of over 65% in size
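Cells are seeded, rested 12 hours, then given compound at five concentrations or DMSO for 24 hours. After fixation, blocking and antibody staining, PINK1 amount and mitochondrial localization are scored; CCCP serves as control.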
SW480 rereplic = induces DNA re-replication in SW480 colon adenocarcinoma cells; SW480 DNA re-replication, Hoechst DNA content imaging, 48 h; Potency, µM (doses to about 46.1 µM), usual class: activators; hit rate 1.8% among 340,000; also: nearly all actives have a fitted effect of over 55% in size
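Compounds, transferred as 23 nL by pin tool, were incubated with cells for 48 hr; DNA content per nucleus was then quantified by Hoechst staining and fluorescence plate imaging.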
MCF10A rereplic = inducers of DNA re-replication in MCF 10A breast cells | Potency, µM (highest dose often 46.1 µM), most hits filed as activators | MCF 10A DNA re-replication, Hoechst nuclear intensity, 48 h | hit rate 2.9% among 350,000; also: nearly all actives have a fitted effect of over 50% in size
KB-3-1 cytotox = KB-3-1 parental cell cytotoxicity | hit rate 1.4% among 400,000 | Potency, µM (titrated, usually from 46.1 µM), actives largely listed as cytotoxic | KB-3-1 viability, CellTiter-Glo ATP luminescence, 72 h; also: nearly all actives have a fitted effect of over 60% in size
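Here the drug-naive KB-3-1 line serves as comparator for MDR sub-line selectivity; cells received compound titrations, 72 h at 37 °C, then CellTiter-Glo readout.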
KB-V1 MDR tox = kills drug-selected multidrug resistant KB-V1 cells | KB-V1 MDR cells viability, CellTiter-Glo, 72 h | Potency, µM (top dose mostly 46.1 µM), hits mostly cytotoxic | hit rate 3.4% among 400,000 | AID 1347076; also: nearly all actives have a fitted effect of over 60% in size
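In this primary screen, KB-V1 cells overexpressing P-gp are incubated with library compounds (lowest to highest concentration) for 72 h at 37 degrees C before a luminescent ATP viability read.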
ALOX12 inh = ALOX12 (human) lipoxygenase inhibition. purified 12hLO, xylenol orange hydroperoxide absorbance. P18054. hit rate 1.1% among 580,000. AID 1671190. Potency, µM (doses to about 108 µM), actives largely listed as inhibitors
Target sequence (P18054 whole entry, looked up): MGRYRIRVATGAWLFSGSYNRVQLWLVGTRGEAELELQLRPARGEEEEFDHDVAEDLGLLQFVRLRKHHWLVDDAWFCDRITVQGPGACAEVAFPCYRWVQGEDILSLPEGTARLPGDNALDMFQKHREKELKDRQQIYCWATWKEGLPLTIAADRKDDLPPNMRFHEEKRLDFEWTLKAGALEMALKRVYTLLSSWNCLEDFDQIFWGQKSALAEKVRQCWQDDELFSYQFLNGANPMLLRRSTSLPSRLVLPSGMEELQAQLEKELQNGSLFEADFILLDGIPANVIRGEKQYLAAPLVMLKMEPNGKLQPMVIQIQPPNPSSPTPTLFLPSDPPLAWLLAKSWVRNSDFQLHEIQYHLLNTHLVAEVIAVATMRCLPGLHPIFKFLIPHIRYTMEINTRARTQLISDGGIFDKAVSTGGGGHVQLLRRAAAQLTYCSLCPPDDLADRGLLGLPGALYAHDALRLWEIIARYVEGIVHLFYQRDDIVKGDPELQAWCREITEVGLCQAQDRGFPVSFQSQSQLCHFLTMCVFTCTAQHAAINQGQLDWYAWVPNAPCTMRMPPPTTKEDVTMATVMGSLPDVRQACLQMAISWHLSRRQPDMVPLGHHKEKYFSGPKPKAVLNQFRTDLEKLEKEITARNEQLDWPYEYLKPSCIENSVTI
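Purified human 12hLO at 150 nM in 25 mM Hepes, 0.01% Triton X-100, pH 7.0, preincubated 15 min at room temperature with compound. Reaction started with 40 uM arachidonic acid, 30 min at room temperature. Hydroperoxide measured by Fe-xylenol orange, 573/405 nm absorbance ratio.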
Numbers stand for hits; 0 = inactive; ? = inconclusive; - = no result given; ! = not confirmed by another sample; [ ] = another dose, or the depositor's remark. In the library only some 5.8% were active in any assay of this set; here they are far more common. Unless noted, calls follow the shape of the dose curve; as a rule, active = well fitted curve in the direction sought with a large enough effect; inconclusive = small, poorly fitted or top-dose-only effect, or another doubt; inactive = no such curve, though single readings can be large; an effect the other way counts as inactive or inconclusive.

SMILES	PINK1 modulator	SW480 rereplic	MCF10A rereplic	KB-3-1 cytotox	KB-V1 MDR tox	ALOX12 inh
COC(=O)c1c(NC(=O)C(Cl)Cl)sc2c1C(C(=O)OC)CC2 (centres undefined)	0	?	8.2µM	0	0	0
CNC(=S)NCc1ccc2[nH]c3c(c2c1)CCCC3	0	0	0	0	?	?
CC(c1ccccc1C(O)c1ccccc1)N(C)C (centres undefined)	-	0	0	0	0	0
N#C/C(=N\Nc1ccc(S(=O)(=O)N2CCCCCC2)cc1)C(N)=S	0	0	0	0	0	?
COc1ccccc1NC(=S)NCc1ccc(Cl)cc1	0	0	?	0	0	11µM
Cc1ccc(NC(=O)C(Nc2ccccc2)c2ccccc2)cc1 (centres undefined)	0	0	0	0	0	0
COc1ccc(NC(=S)Nc2ccccc2)c(OC)c1	0	0	0	0	0	0
CCc1nc(N)nc(N)c1-c1ccc(Cl)c(N=[N+]=[N-])c1	0	0	?	12µM!	16µM	?
NC(=O)c1sc2nc(N3CCOCC3)c3c(c2c1N)CCCC3	0	0	?	0	?	0
Cc1ccc2c(c1)-c1[nH]c(=S)ncc1CS2	0	0	0	0	0	32µM
COc1ccccc1NC(=O)c1cc(-c2ccc(C)o2)nc2ccccc12	0	0	?	0	0	?
Cc1nc2ccc(Cl)cc2cc1C(=O)Nc1ccncc1	-	-	-	-	-	0
CCOC(=O)c1ccc(-c2ccc(/C=C(\C#N)C(=O)N3CCOCC3)o2)cc1	-	-	-	-	-	0
COC(=O)c1cc(NC(=S)NCc2ccc(Cl)cc2)cc(C(=O)OC)c1	?	0	?	0	0	44.7µM
COc1cccc2sc(Nc3nnc(-c4cccs4)o3)nc12	0	0	23.1µM	?	?	0
COc1ccc(Nc2nc3ccccc3nc2-n2nc(C)cc2C)cc1	?	?	16µM	0	0	0
CCCCCn1nc(C(=O)Nc2nc(-c3ccc(OC)cc3)c(C)s2)c2ccccc2c1=O	-	-	-	-	-	0
N#Cc1ccccc1Sc1ccccc1C(=O)Nc1ccc(Br)cc1	0	0	0	0	18.4µM	0
CSc1nc(N)nc(SCC(=O)c2ccc(C)cc2)c1C#N	0	?	5.8µM	0	0	0
CC1CCc2sc(C(=O)OCC(=O)N3CCC(c4ccccc4)=N3)cc2C1 (centres undefined)	-	-	-	-	-	0
COc1ccc(OC)c(CNC(=O)COc2cc(=O)n(C)c3ccccc23)c1	0	0	0	0	18.4µM	0
CCCn1c(C)cc(C(=O)COc2ccc(C)nc2[N+](=O)[O-])c1C	0	?	?	0	16µM	0
COc1ccc(/C=C/c2ccc(=O)n(Cc3ccccc3)n2)cc1	0	0	20.6µM	0	?	?
CCOc1ccc(CN(C)C(=O)CCl)cc1	0	16µM	?	?	?	0
Cc1ccccc1-c1cc(=O)c2cc(NC(=O)c3cccs3)ccc2o1	-	-	-	-	-	0
SMILES	PINK1 modulator	SW480 rereplic	MCF10A rereplic	KB-3-1 cytotox	KB-V1 MDR tox	ALOX12 inh
O=C(CSc1ccc(-c2ccco2)nn1)NCc1ccccc1Cl	0	0	0	0	21µM	0
Cc1nn(C)cc1C(C(=O)NC1CCCCC1)N(C(=O)Cn1nnc2ccccc21)c1ccc(F)cc1 (centres undefined)	0	?	26µM	0	0	0
CC(c1ccc(S(C)(=O)=O)cc1)N(C)C(=O)CCc1ncc(-c2ccccc2Cl)o1 (centres undefined)	-	-	-	-	-	0
S=C1NC(c2ccccc2)N2C(=S)NC(c3ccccc3)N12 (centres undefined)	0	0	0	0	0	16µM
Cc1cccc(C(=O)NCC(O)(c2ccccc2)C(F)(F)F)c1 (centres undefined)	-	-	-	-	-	0
C#CCNc1cc(-c2ccccc2)nc2ncnn12	0	0	0	?	?	0
Cc1ccccc1N=C1NC(=O)/C(=C/c2cccn2C)S1	0	?	?	?	7.31µM	?
COC(=O)Cn1c(C)nc([N+](=O)[O-])c1Br	0	0	0	0	0	0
N#Cc1cccc(-c2nccc(NCc3cccs3)n2)c1	0	-	-	-	-	?
CN(C)c1ccc(CC(=O)N2CCCC(c3cc(C(=O)Nc4ccc(F)c(Cl)c4)no3)C2)cc1 (centres undefined)	0	-	-	?	20.6µM	0
COP(=O)(OC)c1nc(-c2ccc([N+](=O)[O-])cc2)oc1NCc1ccccc1	-	-	-	-	-	0
COc1ccccc1-c1nccc(NCc2cccs2)n1	0	-	-	-	-	13µM
O=C(CSc1nc(Cc2ccccc2)nc2ccccc12)Nc1nc2c(s1)CCCC2	0	20.6µM	23.1µM	0	?	0
O=C(CN1C(=O)NC(Cc2c[nH]c3ccccc23)C1=O)Nc1ccccc1F (centres undefined)	-	-	-	-	-	0
N#CCN(C(=O)COC(=O)CCCNC(=O)c1ccc(Cl)cc1)c1ccccc1	0	0	0	0	21µM	0
O=C(CN(C(=O)Cn1nnc(-c2ccc(F)cc2)n1)c1ccc(F)c(Cl)c1)NCC1CCCO1 (centres undefined)	0	0	0	0	0	0
Fc1ccc(Nc2cncc(-c3ccsc3)c2)cc1Cl	0	-	-	0	0	39.8µM
COc1ccccc1CNc1nc(-c2ccc(N(C)C)cc2)nc2ccccc12	0	-	-	-	-	28.2µM
Cc1ccc(C)n1NC(=O)c1ccccc1Cl	0	?	0	0	0	44.7µM
Cc1cc(C)cc(NC(=O)N2CCCC(Cn3c(C4CC4)nc4cccnc43)C2)c1 (centres undefined)	-	-	-	-	-	0
O=C(CCN1C(=O)/C(=C/c2ccccc2Cl)SC1=S)NC1C=CS(=O)(=O)C1 (centres undefined)	0	?	15µM	0	0	0
O=C(NCCCn1ccnc1)c1cn(-c2ccccc2)nc1-c1ccccc1	-	0	0	0	0	0
Cc1[nH]nc(N=CC2=C(O)CC(c3ccco3)CC2=O)c1-c1ccc(Cl)cc1 (centres undefined)	0	0	0	0	16µM	0
Fc1ccccc1/C=C1\CCCC2=C1NC(=S)NC2c1ccccc1F (centres undefined)	0	0	?	0	?	32µM
N#Cc1ccc(-c2ccccc2)nc1SCC(=O)Nc1cccc(Cl)c1	-	-	-	-	-	0
SMILES	PINK1 modulator	SW480 rereplic	MCF10A rereplic	KB-3-1 cytotox	KB-V1 MDR tox	ALOX12 inh
CC(C)CC1Nc2ncnc(N3CCOCC3)c2N(Cc2ccc(Cl)cc2)C1=O (centres undefined)	0	0	0	0	0	7.9µM!
O=C(CCCCCN1C(=O)c2cccc3cccc(c23)C1=O)NO	-	-	-	-	-	3.5µM
CCc1ccc2c(c1)-c1ccccc1S(=O)(=O)N2CC(=O)N1CCC(C(N)=O)CC1	-	-	-	-	-	0
CCc1ccc(NC(=O)CSc2nc3ccccc3c(=O)n2CCCC(=O)N2CCCC2)cc1	?	?	?	?	2.91µM	0
CCc1ccc(N2C(=O)C(Cl)=C(Nc3ccc(C(=O)N4CCCC4)cc3)C2=O)cc1	0	?	10µM	0	0	-
Cc1ccc(-c2csc(Nc3ccc(O)c(C(=O)O)c3)n2)cc1	-	-	-	-	-	35.5µM
Cc1ccc2nc(CO[C@H]3CN(Cc4ccc5c(c4)OCO5)C[C@H]3F)[nH]c2c1	-	-	-	-	-	0

Screening results (PubChem BioAssay)
